Hits are enriched below; roughly 2.4% of the tested compounds scored in any of these assays.
Pol beta inh: DNA polymerase beta (human) inhibition. Potency, µM (highest dose often 114 µM), for inactives: at the top dose activity change, negative = inhibition, most hits filed as inhibitors. hit rate 1.3% among 340,000. Pol beta primer extension/strand displacement, fluorescence kinetic. P06746; also: % is scaled to controls: 0 for no effect and ±100 for the full control effect
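Pol beta (10 nM) and compounds were preincubated 15 min at room temperature, then 50 nM substrate (final) started primer extension/strand displacement. Reads were taken at 0 and 10 min; concentration-response data were fitted to a four-parameter Hill equation.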
Pol iota inh: blocks human DNA polymerase iota activity; Q9UNA4; Pol iota fluorescent replication assay, 10 min; Potency, µM (top dose mostly 115 µM), for the others: at the top dose activity, negative = inhibition, actives largely listed as inhibitors; hit rate 1% among 390,000
Target sequence (Q9UNA4 whole entry, looked up): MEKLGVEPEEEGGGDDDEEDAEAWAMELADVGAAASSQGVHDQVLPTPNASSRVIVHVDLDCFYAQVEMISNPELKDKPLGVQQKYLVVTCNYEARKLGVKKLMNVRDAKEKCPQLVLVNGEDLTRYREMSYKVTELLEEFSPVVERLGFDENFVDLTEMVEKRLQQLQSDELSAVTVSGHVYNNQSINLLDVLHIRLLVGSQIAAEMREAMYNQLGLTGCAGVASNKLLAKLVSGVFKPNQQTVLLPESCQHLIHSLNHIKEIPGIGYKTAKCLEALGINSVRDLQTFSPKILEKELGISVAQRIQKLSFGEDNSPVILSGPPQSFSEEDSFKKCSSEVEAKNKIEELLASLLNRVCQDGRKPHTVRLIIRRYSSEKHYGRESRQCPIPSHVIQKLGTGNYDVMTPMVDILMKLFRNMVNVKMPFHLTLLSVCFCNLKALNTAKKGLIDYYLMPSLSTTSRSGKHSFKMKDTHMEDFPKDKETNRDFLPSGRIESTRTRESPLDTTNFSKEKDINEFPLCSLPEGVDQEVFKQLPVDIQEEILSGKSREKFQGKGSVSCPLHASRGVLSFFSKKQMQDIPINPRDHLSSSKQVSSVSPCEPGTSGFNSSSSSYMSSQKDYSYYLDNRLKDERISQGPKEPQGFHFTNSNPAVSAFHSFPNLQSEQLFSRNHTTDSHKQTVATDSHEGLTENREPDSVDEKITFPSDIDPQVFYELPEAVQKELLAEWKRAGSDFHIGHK
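Fluorescent replication assay read twice, at 0 min and 10 min after adding 50 nM (final) substrate. Enzyme (10 nM) and compounds were first incubated 15 min at room temperature; enzyme-free buffer wells were negative controls.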
FEN1 inh: blocks human flap endonuclease 1; Potency, µM (highest dose often 114 µM), inactives show top-dose activity change, negative = inhibition, usual class: inhibitors; Recombinant FEN1 flap cleavage, fluorescence, 15 min; hit rate 0.35% among 390,000; P39748; also: % is scaled to controls: 0 for no effect and ±100 for the full control effect; nearly all actives have a fitted effect of over 65% in size
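In this screen, 50 nM flap DNA substrate was added to 10 nM FEN1 pretreated with compound for 15 min at room temperature; cleavage was followed with reads at 0 and 15 min, and Hill fitting gave concentration–response parameters.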
POLH inh: inhibitors of human DNA polymerase eta | recombinant Pol eta, fluorescent DNA replication assay | Potency, µM (highest dose often 114 µM), for inactives: at the top dose activity change, negative = inhibition, actives largely listed as inhibitors | hit rate 1.2% among 390,000 | AID 588591; also: % is scaled to controls: 0 for no effect and ±100 for the full control effect
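Fluorescent replication assay: 50 nM final substrate added after a 15 min room-temperature compound preincubation with 10 nM enzyme. Signal taken at 0 min and again at 10 min.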
WRN helicase inh: WRN helicase (human) inhibition. Potency, µM (highest dose often 114 µM), inactives show at the top dose activity change, negative = inhibition, most hits filed as inhibitors. hit rate 0.46% among 360,000. Q14191. WRN helicase unwinding, fluorescent forked duplex, kinetic; also: % is scaled to controls: 0 for no effect and ±100 for the full control effect; nearly all actives have a fitted effect of over 55% in size
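Kinetic red-fluorescence monitoring (525/598 nm) tracks WRN helicase activity after 100 nM fluorophore-quencher forked duplex and 2 mM ATP are added to 20 nM enzyme pretreated 15 min at room temperature with compound.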
Pol kappa inh: inhibitors of human DNA polymerase kappa; Q9UBT6; purified Pol kappa, fluorescent DNA synthesis assay, 10 min; Potency, µM (doses to about 107 µM), for inactives: at the top dose activity, negative = inhibition, most hits filed as inhibitors; hit rate 0.53% among 400,000; AID 588579; also: % is scaled to controls: 0 for no effect and ±100 for the full control effect
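Activity was followed as the change in fluorescence between reads at 0 and 10 min after starting the reaction with 50 nM substrate. Beforehand, 10 nM polymerase had been preincubated with compound for 15 min at room temperature.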
An asterisk follows results filed as active; ? = inconclusive; / = no result given; [ ] = remark or other dose. Calls follow the shape of the dose curve; as a rule, active = well fitted curve in the direction sought with a large enough effect; inconclusive = small, poorly fitted or top-dose-only effect, or another doubt; inactive = no such curve, though single readings can be large; an effect the other way counts as inactive or inconclusive. Potency is read from the fitted curve at half-maximal effect.

SMILES	Pol beta inh	Pol iota inh	FEN1 inh	POLH inh	WRN helicase inh	Pol kappa inh
O=c1cc(CN2CCN(S(=O)(=O)c3ccc4c(c3)OCCO4)CC2)c2ccc(O)cc2o1	35.5µM*	35.5µM*	-9.1%	?	-19.7%	?
Cc1ccc2nc(Cl)nc(-c3ccccc3)c2c1	-0.2%	73.1%	2.2%	-10.4%	-6.4%	-18.9%
CNC[C@H]1Oc2c(NS(=O)(=O)c3cccs3)cccc2C(=O)N([C@H](C)CO)C[C@@H]1C	/	-5.1%	1.7%	-0.2%	-6.4%	-18.5%
Cc1ccccc1Oc1ccc2c(c1)[C@@H]1C[C@H](N(C)C(=O)c3ccc(C#N)cc3)[C@H]([C@H](C)O)C(=O)N1CC2	/	-7.9%	-9.0%	-19.3%	4.8%	-1.4%
O=C(CNC(=O)c1ccco1)NC1CCCCCC1	/	-19.6%	6.1%	-1.0%	5.5%	0.9%
COc1ccc(/C=C2/SC(=S)N(NS(=O)(=O)c3ccc(C)cc3)C2=O)cc1	?	?	?	79.4µM*	-12.6%[11.6 µM]	-15.4%
CC(=O)Nc1cccc(NC(=O)CSc2ccc(-c3ccco3)nn2)c1	25.1µM*	22.4µM*	-11.7%	17.8µM*	-23.5%	?
COc1ccccc1-c1ccc([C@@H]2C[C@H]3[C@H](CON3C)CN2C(=O)c2ccco2)cc1	/	/	/	-16.4%	-2.4%	/
O=C(O)c1ccc(/C=C/C(=O)c2ccc3c(c2)OCCCO3)cc1	8.8%	?	-1.2%	22.4µM*	-9.1%[11.6 µM]	-3.4%
O=C(/C=C/c1ccccc1)/C=C/c1ccccc1	23.7%	?	?	17.8µM*	?	-11.1%
O=C(CSc1ncnc2c1oc1ccccc12)NCc1ccco1	31.6µM*	?	-15.0%	-15.6%	-13.1%[57.1 µM]	-15.5%
Cc1cc(=O)n(CC(=O)NC(C)c2ccccc2)c2c1c(C)nn2-c1cccc(F)c1 (centres undefined)	22.4µM*	?	10.9%	-5.0%	/	-41.4%
COc1ccc(OC)c(/C(C)=N/Nc2ccc(C(=O)O)cc2)c1	?	5.0%	14.0%	-19.4%	-3.4%	-0.6%
CN(CC(=O)NCc1ccccc1)CC(=O)Nc1ccc(Cl)c(C(F)(F)F)c1	/	48.2%	-4.9%	?	3.7%	0.5%
COc1ccccc1Nc1nn2c(=O)c3ccc(C(=O)NCCc4ccccc4)cc3nc2s1	?	-10.0%	-7.3%	79.4µM*	/	-0.3%
Cc1nnc(C)n1/N=C/c1ccc(O)cc1	24.8%	9.4%	8.1%	-14.1%	2.6%	0.2%
COc1ccc(C(C)NC(=O)CN(c2cc(OC)ccc2OC)S(=O)(=O)c2ccccc2)cc1 (centres undefined)	20µM*	?	2.9%	?	/	-32.2%
CC=Cc1cc2c(c(=O)o1)C(=O)C(O)C(C)O2 (centres undefined)	/	50.1µM*	-6.5%	?	-0.5%	-26.9%
CCc1ccc(/C=C2\SC(=S)N(CCCC(=O)Nc3ccccc3C(=O)O)C2=O)cc1	?	70.8µM*	-2.3%	?	?	5.3%
CC(C)(C)c1ccc(C(=O)Nc2ccc(S(N)(=O)=O)cc2)cc1	25.8%	6.9%	-13.6%	-3.9%	-10.2%	-8.1%
Cc1cccn2c(=O)c3cc(C(=O)NCCc4ccccc4)sc3nc12	14.1µM*	?	-5.3%	?	-17.3%	-23.9%
Cc1ccc(Cl)cc1NC(=S)N(Cc1ccco1)C(C)c1cccs1 (centres undefined)	8.3%	79.4µM*	-9.0%	-12.3%	-6.2%	-1.9%
COc1cc(/C=N/Nc2ccc(C(=O)O)cc2)ccc1O	25.1µM*	?	8.7%	22.4µM*	-13.2%[57.1 µM]	10.9%[60.1 µM]
COc1ccc(N2CCN(C(=S)Nc3cc(C)ccc3C)CC2)cc1	25.5%	-11.6%	-3.1%	2.0%	-1.1%[57.1 µM]	-5.6%
Oc1c(C=Nc2ccc(Cl)cn2)sc2ccccc12	-27.3%	-3.1%	-0.4%	-22.1%	-0.9%	-2.7%
SMILES	Pol beta inh	Pol iota inh	FEN1 inh	POLH inh	WRN helicase inh	Pol kappa inh
O=C(NC1CCCCCC1)c1ccco1	4.5%	31.6µM*	-16.9%	-4.3%	3.8%[11.6 µM]	89.1µM*
COc1ccc(N(C(=O)c2ccc(OC)c(OC)c2)S(=O)(=O)c2ccc(Cl)cc2)cc1	-2.2%	89.1µM*	89.1µM*	-15.7%	/	79.4µM*
O=c1cc(-c2ccccc2)oc2c1ccc1ccccc12	/	/	/	/	/	-11.3%[19.4 µM]
O=C(COC(=O)c1cccc(Br)c1)NCc1ccco1	/	25.1µM*	-1.1%	79.4µM*	?	?
COc1ccc(NC(=O)/C(C#N)=C/c2ccc(C)o2)cc1	2.4%	19.6%	-6.5%	-13.4%	/	3.7%
CN(C)c1ccc(C=O)c(O)c1	/	50.1µM*	-11.8%	/	/	?
COc1cc2c(cc1OC)/C(=C/c1ccc(Cl)cc1)C(=O)OC2	-27.2%	0.3%	-21.3%	-21.0%	-12.5%	-5.7%
O=C1C(=Cc2cccs2)C(=O)c2ccccc21	10.3%	-24.9%	0.5%	-3.6%	-18.8%	-21.2%
O=C(O)C(=O)/C(=C\c1ccc(Cl)cc1)c1ccc2ccccc2n1	-1.8%	-13.8%	-4.4%	-3.7%	-15.5%	-15.3%
O=c1c2c3nc4ccccc4nc3n(Cc3ccccc3)c2ncn1Cc1ccco1	28.2µM*	?	-17.6%	17.8µM*	?	?
CC(=O)N(C)C1=C(O)c2ccccc2C(=O)C1=O	-1.3%	28.2µM*	-11.6%	-4.0%	-5.4%	-15.3%
Cc1nc(-c2ccc(C(=O)Nc3cccc(Br)c3)cc2)cs1	31.6µM*	?	-3.1%	-17.2%	-13.1%	-13.4%
O=C(COC(=O)c1ccco1)NCc1ccco1	-6.3%	-16.1%	2.0%	-7.6%	-11.2%	-3.6%
Cc1cc(/C=C2\SC(=S)NC2=O)c(C)n1-c1ccccc1	?	?	-7.7%	50.1µM*	-29.5%	?
Cc1ccc(Cl)cc1NC(=O)[C@@H]1CCC(=O)N1C1OC(=O)c2ccccc21 (some centres undefined)	3.5%	18.6%	15.6%	-7.7%	-1.8%	3.3%
Cc1csc(NC(=O)Nc2ccc(Cl)cc2)n1	28.2µM*	?	-10.2%	?	-17.5%	-35.1%
COc1ccc(NC(=O)c2ccccc2C)cc1	32.0%	39.6%	6.9%	-2.4%	7.5%	-6.6%
COc1ccc2oc(C(=O)Nc3ccccc3N3CCOCC3)c(C)c2c1	/	?	-8.4%	3.9%	-1.8%	-10.2%
CCC(=O)NC(c1cccc([N+](=O)[O-])c1)c1c(O)ccc2ccccc12 (centres undefined)	2.0%	89.1µM*	0.5%	1.8%	-7.8%	-19.3%
Cn1cc(C(c2ccccc2OCC(=O)O)c2cn(C)c3ccccc23)c2ccccc21	-2.7%	81.7%	-11.2%	0.9%	79.4µM*	-12.7%
CCCn1nc(C(=O)Nc2ccc(S(=O)(=O)Nc3ncccn3)cc2)c2ccccc2c1=O	1.2%	?	14.1%	50.1µM*	-16.3%	-24.2%
C=CCn1c(SCC(=O)c2ccc(O)c(O)c2)nnc1-c1cccc(Cl)c1	/	?	-13.6%	15.8µM*	17.8µM*	39.8µM*

From PubChem BioAssay
